# Results published in PubChem BioAssay (Tox21).
# Several values for one entry are separate records, joined by “and”; a condition that tells them apart may be missing. Identical values can stand only once. Results filed as inconclusive are left out. A call without a number means that no potency is given here. Activity calls are given as the source filed them. Unless noted, the call rests on the fitted dose curve; in most records, active means well fitted curve in the direction sought with a large enough effect in the repeat runs; inconclusive means weak or mixed curves; inactive means no such curve, though single readings can be large; an effect the other way counts as inactive or inconclusive.
# Legend:
# [1] = qHTS assay for identifying genotoxic compounds that show differential cytotoxicity against isogenic chicken DT40 cell lines with known DNA damage response pathways - wild type cell line (AID 743012); further: potency means the concentration at half of the fitted maximal effect; nearly all actives have a fitted effect of over 60% in size
# In short: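 Viability by ATP luminescence (CellTiter-Glo, 30 min RT) after 40 h compound treatment at 37 C/5% CO2, using 300 parental DNA repair-proficient DT40 cells per well.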
# [2] = qHTS assay for identifying genotoxic compounds that show differential cytotoxicity against isogenic chicken DT40 cell lines with known DNA damage response pathways - Rev3 mutant cell line (AID 743014); further: nearly all actives have a fitted effect of over 55% in size; further: potency means the concentration at half of the fitted maximal effect
# [3] = qHTS assay for identifying genotoxic compounds that show differential cytotoxicity against isogenic chicken DT40 cell lines with known DNA damage response pathways - Rad54/Ku70 mutant cell line (AID 743015); further: nearly all actives have a fitted effect of over 60% in size; further: potency means the concentration at half of the fitted maximal effect
# [4] = qHTS assay to identify small molecule antagonists of the androgen receptor (AR) signaling pathway - cell viability counter screen (AID 743033; further: nearly all actives have a fitted effect of over 45% in size; further: potency means the concentration at half of the fitted maximal effect)
# [5] = target: Androgen receptor (Homo sapiens) (UniProt P10275); assay: qHTS assay to identify small molecule antagonists of the androgen receptor (AR) signaling pathway (AID 743035; active means well fitted inhibition curve with a large enough effect in the signal ratio in the repeat runs, not every such curve was filed as active; the % refers to the signal ratio; further: potency means the concentration at half of the fitted maximal effect)
# Chain of Androgen receptor (Homo sapiens) (P10275 whole entry, looked up): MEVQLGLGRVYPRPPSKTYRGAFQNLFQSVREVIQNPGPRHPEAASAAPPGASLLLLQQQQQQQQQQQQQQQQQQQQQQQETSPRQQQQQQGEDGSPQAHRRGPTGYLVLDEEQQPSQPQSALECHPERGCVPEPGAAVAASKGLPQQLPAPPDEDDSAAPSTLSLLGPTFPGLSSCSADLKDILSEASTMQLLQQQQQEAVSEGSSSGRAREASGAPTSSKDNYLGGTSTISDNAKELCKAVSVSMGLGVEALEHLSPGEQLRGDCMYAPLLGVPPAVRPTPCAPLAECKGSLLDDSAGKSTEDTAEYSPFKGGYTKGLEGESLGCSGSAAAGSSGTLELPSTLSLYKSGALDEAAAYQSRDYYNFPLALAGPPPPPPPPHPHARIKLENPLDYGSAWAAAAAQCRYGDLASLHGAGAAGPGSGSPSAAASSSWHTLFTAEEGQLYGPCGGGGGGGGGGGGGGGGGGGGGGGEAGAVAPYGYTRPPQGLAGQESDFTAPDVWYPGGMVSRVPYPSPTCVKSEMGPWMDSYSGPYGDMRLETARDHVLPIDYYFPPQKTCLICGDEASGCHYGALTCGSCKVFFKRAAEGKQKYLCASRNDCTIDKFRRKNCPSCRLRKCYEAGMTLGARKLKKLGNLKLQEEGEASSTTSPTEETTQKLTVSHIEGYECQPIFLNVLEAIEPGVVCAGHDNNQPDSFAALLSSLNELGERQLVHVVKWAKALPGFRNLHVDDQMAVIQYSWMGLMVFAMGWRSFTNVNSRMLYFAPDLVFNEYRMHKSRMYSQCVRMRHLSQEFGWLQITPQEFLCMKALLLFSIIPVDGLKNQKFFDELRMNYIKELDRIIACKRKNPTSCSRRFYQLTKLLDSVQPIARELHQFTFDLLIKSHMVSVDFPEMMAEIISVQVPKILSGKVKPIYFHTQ
# In short: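 Antagonist mode: AR-bla HEK293 cells co-treated with test compounds and agonist R1881 for 16 h at 37C, 5% CO2. Beta-lactamase activity read as FRET fluorescence after 2 h room-temperature substrate loading.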
# [6] = target: Androgen receptor (Homo sapiens) (UniProt P10275); assay: qHTS assay to identify small molecule agonists of the androgen receptor (AR) signaling pathway using the MDA cell line (AID 743040; further: nearly all actives have a fitted effect of over 20% in size; further: potency means the concentration at half of the fitted maximal effect)
# In short: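 Luciferase read-out, ONE-Glo, 30 min RT. Cells: MDA-kb2 AR-luc, MMTV promoter with AR and GR response elements. Compound exposure 16 h, 37C, 0% CO2, after 5 h pre-incubation. qHTS agonist mode.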
# [7] = qHTS assay to identify small molecule antagonists of the androgen receptor (AR) signaling pathway using the MDA cell line - cell viability counter screen (AID 743041; further: nearly all actives have a fitted effect of over 45% in size; further: potency means the concentration at half of the fitted maximal effect)
# In short: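 Cytotoxicity counter screen: MDA-kb2 AR-luc cells, compound + R1881, 16 h, 37C, 0% CO2; CellTiter-Fluor added at 15.5 h, fluorescence read after 30 min.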
# [8] = target: Androgen receptor (Homo sapiens) (UniProt P10275); assay: qHTS assay to identify small molecule antagonists of the androgen receptor (AR) signaling pathway using the MDA cell line (AID 743042; further: nearly all actives have a fitted effect of over 55% in size; further: potency means the concentration at half of the fitted maximal effect)
# In short: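 MDA-kb2 breast carcinoma cells carrying MMTV-luciferase (AR/GR responsive) were co-treated with compounds and the agonist R1881 for 16 h at 37C. Inhibition read as ONE-Glo luminescence; CellTiter-Fluor fluorescence measured in parallel for cytotoxicity.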
# [9] = target: Estrogen receptor (Homo sapiens) (UniProt P03372); assay: qHTS assay to identify small molecule agonists of the estrogen receptor alpha (ER-alpha) signaling pathway (AID 743075; calls by dose curve;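 further: HEK293 GripTite cells with ER-alpha and UAS-driven beta-lactamase reporter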)
# Chain of Estrogen receptor (Homo sapiens) (P03372 whole entry, looked up): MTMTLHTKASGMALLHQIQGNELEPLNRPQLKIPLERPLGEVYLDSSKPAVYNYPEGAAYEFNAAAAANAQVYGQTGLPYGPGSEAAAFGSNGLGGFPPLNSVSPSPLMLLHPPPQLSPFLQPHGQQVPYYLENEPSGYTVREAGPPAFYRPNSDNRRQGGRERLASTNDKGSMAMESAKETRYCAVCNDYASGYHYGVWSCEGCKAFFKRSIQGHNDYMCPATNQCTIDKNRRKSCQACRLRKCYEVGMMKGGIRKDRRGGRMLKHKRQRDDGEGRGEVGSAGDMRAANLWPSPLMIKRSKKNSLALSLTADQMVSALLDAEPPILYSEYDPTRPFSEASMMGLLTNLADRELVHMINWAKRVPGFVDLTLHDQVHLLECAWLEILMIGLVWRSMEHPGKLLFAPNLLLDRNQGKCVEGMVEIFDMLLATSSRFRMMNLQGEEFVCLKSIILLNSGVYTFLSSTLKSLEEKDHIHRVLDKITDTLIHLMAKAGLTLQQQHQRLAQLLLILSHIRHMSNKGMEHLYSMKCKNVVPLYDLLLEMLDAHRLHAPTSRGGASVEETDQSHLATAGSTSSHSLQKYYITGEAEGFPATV
# [10] = qHTS assay to identify small molecule antagonists of the estrogen receptor alpha (ER-alpha) signaling pathway using the BG1 cell line (AID 743080; calls by dose curve;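 further: BG1 cells stimulated with 17beta-estradiol alongside compound; nearly all actives have a fitted effect of over 25% in size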; further: potency means the concentration at half of the fitted maximal effect); details: BG1Luc4E2 ERE-luciferase antagonist mode, luminescence; activity change, negative = inhibition: at 70.3 µM (top of the series)
# In short: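 BG1-Luc-4E2 cells (endogenous full-length ER-alpha, 4xERE luciferase) hormone-starved 5 days in charcoal-stripped FBS, plated 4,000/well for 24 h, then compound plus 17beta-estradiol for 21.5 h at 37 C; ONE-Glo luminescence read.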
# [11] = qHTS assay to identify small molecule antagonists of the estrogen receptor alpha (ER-alpha) signaling pathway using the BG1 cell line - cell viability counter screen (AID 743081);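 further: compound given together with 17beta-estradiol as the ER stimulus; nearly all actives have a fitted effect of over 45% in size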; further: potency means the concentration at half of the fitted maximal effect
# [12] = target: Aromatase (Homo sapiens) (UniProt P11511); assay: qHTS assay to identify aromatase inhibitors (AID 743083); further: nearly all actives have a fitted effect of over 55% in size; further: potency means the concentration at half of the fitted maximal effect
# Chain of Aromatase (Homo sapiens) (P11511 whole entry, looked up): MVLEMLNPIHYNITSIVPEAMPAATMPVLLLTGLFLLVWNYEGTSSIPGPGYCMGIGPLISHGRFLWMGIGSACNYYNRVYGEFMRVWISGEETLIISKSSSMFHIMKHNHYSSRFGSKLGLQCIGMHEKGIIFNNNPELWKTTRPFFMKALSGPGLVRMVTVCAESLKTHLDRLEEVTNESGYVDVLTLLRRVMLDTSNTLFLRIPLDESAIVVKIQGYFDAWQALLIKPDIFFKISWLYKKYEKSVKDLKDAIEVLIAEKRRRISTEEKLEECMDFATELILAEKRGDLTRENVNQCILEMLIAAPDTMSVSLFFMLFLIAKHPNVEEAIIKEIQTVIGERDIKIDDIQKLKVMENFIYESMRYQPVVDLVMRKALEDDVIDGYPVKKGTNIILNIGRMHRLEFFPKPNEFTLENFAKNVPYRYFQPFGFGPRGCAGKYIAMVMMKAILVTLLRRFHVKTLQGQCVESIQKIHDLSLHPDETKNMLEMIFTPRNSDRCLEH
# [13] = qHTS assay to identify small molecule antagonists of the glucocorticoid receptor (GR) signaling pathway - cell viability counter screen (AID 720693); further: nearly all actives have a fitted effect of over 55% in size
# [14] = target: Androgen receptor (Homo sapiens) (UniProt P10275); assay: qHTS assay to identify small molecule agonists of the androgen receptor (AR) signaling pathway (AID 743036; active means well fitted activation curve with a large enough effect in the signal ratio in the repeat runs, with a control signal flat, not every such curve was filed as active; the % refers to the signal ratio)
# In short: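 Quantitative HTS of the Tox21 10K library in HEK293 cells bearing a stably integrated UAS-controlled beta-lactamase reporter. Compound exposure lasted 16 h at 37C. Reporter activity was detected by FRET substrate fluorescence after 2 h at room temperature.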
# [15] = target: Estrogen receptor (Homo sapiens) (UniProt P03372); assay: qHTS assay to identify small molecule antagonists of the estrogen receptor alpha (ER-alpha) signaling pathway (AID 743069; active means well fitted curve in the direction sought with a large enough effect in the signal ratio in the repeat runs, not every such curve was filed as active; the % refers to the signal ratio)
# In short: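 Beta-lactamase FRET fluorescence is read after 2 hr at room temperature with LiveBLAzer B/G substrate. Before that, ER-alpha-bla HEK293 cells sit 4 hr after plating, then receive compound plus 17beta-estradiol and incubate 18 hr at 37C.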
# [16] = qHTS assay to identify small molecule antagonists of the estrogen receptor alpha (ER-alpha) signaling pathway - cell viability counter screen (AID 743074; calls by dose curve;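 further: HEK293 cells carrying ER-alpha-UAS-bla reporter stimulated with 17beta-estradiol; nearly all actives have a fitted effect of over 45% in size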)
# [17] = target: Estrogen receptor (Homo sapiens) (UniProt P03372); assay: qHTS assay to identify small molecule agonists of the estrogen receptor alpha (ER-alpha) signaling pathway using the BG1 cell line (AID 743079); details: BG1Luc4E2 cells, ERE-luciferase agonist, 22 h; activation: at 70.3 µM (top of the series); further: nearly all actives have a fitted effect of over 20% in size; further: potency means the concentration at half of the fitted maximal effect
# [18] = qHTS assay to identify small molecule antagonists of the thyroid receptor (TR) signaling pathway - cell viability counter screen (AID 743064); further: nearly all actives have a fitted effect of over 50% in size
# In short: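 Rat GH3 pituitary tumor cells stably expressing two TR response elements driving luciferase were plated, rested 4 h, then dosed with library compounds and T3 (1 nM final). After 23.5 h at 37 °C, CellTiter-Fluor was added for 30 min and fluorescence recorded.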
# [19] = tested on: thyroid hormone receptor (rat, GH3 cells); assay: qHTS assay to identify small molecule agonists of the thyroid receptor (TR) signaling pathway (AID 743066; calls by dose curve; further: potency means the concentration at half of the fitted maximal effect)
# [20] = qHTS assay to identify small molecule antagonists of the thyroid receptor (TR) signaling pathway (AID 743065); further: nearly all actives have a fitted effect of over 55% in size
# In short: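 GH3.TRE-Luc rat pituitary cells (two TREs driving luciferase) were dosed with compound, then stimulated with 1 nM T3 (final) for 23.5 h at 37 C. ONE-Glo luminescence was the read-out, with CellTiter-Fluor fluorescence as the cytotoxicity counter-screen.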
structure (smiles),measurement,setting,value
NC(=O)c1nc(-c2cccc(-c3cc(F)ccc3OCC(F)(F)C(F)(F)F)c2)n[nH]1,Potency,[1],17.2 µM (active)
same,Potency,[2],24.3 µM (active)
same,Potency,[3],13.7 µM (active)
same,Potency,[4],21.9 µM (active)
same,Potency,[5],13.8 µM (active)
same,Potency,[6],inactive
same,Potency,[7],61.1 µM (active)
same,Potency,[8],61.1 µM (active)
same,Potency,[9],inactive
same,Potency,[10],68.6 µM (active)
same,Potency,[11],inactive
same,Potency,[12],30.6 µM (active)
C=CC(C)(CCC=C(C)C)OC(=O)/C=C/c1ccccc1 (centres undefined),Potency,[13],inactive
same,Potency,[5],inactive
same,outcome,[14],inactive
same,Potency,[6],inactive
same,Potency,[7],inactive
same,Potency,[8],inactive
same,Potency,[15],inactive
same,Potency,[16],inactive
same,Potency,[9],inactive
same,Potency,[17],61.1 µM (active)
same,Potency,[10],inactive
same,Potency,[11],inactive
same,Potency,[12],inactive
C=C(C)C(=O)OCCC[Si](Cl)(Cl)Cl,Potency,[13],inactive
same,Potency,[2],inactive
same,Potency,[3],inactive
same,Potency,[4],inactive
same,Potency,[7],inactive
same,Potency,[18],inactive
same,Potency,[16],inactive
same,Potency,[11],inactive
same,Potency,[12],inactive
C[C@]12CC[C@H]3C(=CCc4cc(O)ccc43)[C@@H]1CCC2=O,Potency,[13],inactive
same,Potency,[2],54.5 µM (active)
same,Potency,[3],48.6 µM (active)
same,Potency,[6],5.45 µM (active)
same,Potency,[8],27.3 µM (active)
same,Potency,[19],1.54 µM (active)
same,Potency,[16],inactive
same,activation,[17],38% (active)
same,Potency,[11],inactive
same,Potency,[12],inactive
c1ccc(Sc2ccccc2)cc1,Potency,[13],inactive
same,Potency,[2],68.6 µM (active)
same,Potency,[5],inactive
same,outcome,[14],inactive
same,Potency,[6],inactive
same,Potency,[7],inactive
same,Potency,[8],inactive
same,Potency,[19],inactive
same,Potency,[15],inactive
same,Potency,[16],inactive
same,Potency,[9],inactive
same,Potency,[17],inactive
same,Potency,[10],inactive
same,Potency,[11],inactive
same,Potency,[12],inactive
CN1[C@@H]2CC[C@H]1CC(OC(=O)C(CO)c1ccccc1)C2 (some centres undefined),Potency,[13],inactive
same,Potency,[4],inactive
same,Potency,[7],inactive
same,Potency,[16],inactive
same,Potency,[11],inactive
same,Potency,[12],inactive
O=C(Oc1ccccc1)c1cccc(C(=O)Oc2ccccc2)c1,Potency,[13],inactive
same,Potency,[2],72.3 µM (active)
same,Potency,[3],67 µM (active)
same,Potency,[4],inactive
same,Potency,[6],inactive
same,Potency,[7],inactive
same,Potency,[8],inactive
same,Potency,[20],inactive
same,Potency,[19],inactive
same,Potency,[12],inactive
CC(=O)Oc1ccc(C2(c3ccc(OC(C)=O)cc3)C(=O)Nc3ccccc32)cc1,Potency,[13],inactive
same,Potency,[2],inactive
same,Potency,[4],inactive
same,Potency,[19],inactive
same,Potency,[15],inactive
same,Potency,[16],inactive
same,Potency,[9],inactive
same,Potency,[11],841 nM (active) and 1.19 µM (active)
same,Potency,[12],inactive
